Assay in all cases: growth (OD600 after 10 h); higher = more growth (less inhibition)
Experiment [1] relates to E. coli TESEC Alr+ wild-type control. The settings on record: compound 0.1 mM; raw OD600 reference: median of DMSO wells 0.241, cell-free background 0.041. On the procedure: (§1)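 TESEC Mtb Alr E. coli, or the Alr+ wild-type control, in 384-well plates with Prestwick library compounds at 0.1 mM and 1% DMSO, across arabinose induction levels of 1E3 to 1E7 nM. Growth is read as OD600 after 10 h at 37 °C in triplicate biological replicates.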

Experiment [2] deals with E. coli TESEC Mtb Alr. The conditions noted are these: compound 0.1 mM. Here is the method: as §1
The next experiment concerns E. coli TESEC Mtb Asd. The settings on record: compound 0.1 mM. On the procedure:
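TESEC E. coli strains in which the native enzyme is deleted and replaced by arabinose-inducible Mtb Asd, DapB, CysH or TrpD, each grown in its selective medium. Strains were screened against the Prestwick library at 0.1 mM and 1% DMSO in 384-well format at low and high arabinose induction. Growth is read as OD600 after 10 h in triplicate.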

Experiment [3] relates to E. coli TESEC Alr+ wild-type control. The conditions noted are these: compound 0.1 mM; raw OD600 reference: median of DMSO wells 0.49, cell-free background 0.052. On the procedure: (§2)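 TESEC Mtb Alr E. coli (ΔaraC ΔtolC ΔentC Δalr ΔdadX, arabinose-inducible Mtb Alr) or the Alr+ wild-type control strain, grown in defined M9-fructose medium without D-alanine in 96-well plates with Prestwick library compounds at 0.1 mM and 1% DMSO. Low Alr induction is 0.1 µM arabinose and high induction is 10 mM arabinose.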

Experiment [4] deals with E. coli TESEC Mtb Alr. The settings on record: compound 0.1 mM. On the procedure: as §2
This is another data set of the same source.

Where [5] appears, read: arabinose 1000 nM, raw OD600 reference: median of DMSO wells 0.294, cell-free background 0.041.
Where [6] appears, read: arabinose 10000 nM, raw OD600 reference: median of DMSO wells 0.264, cell-free background 0.041.
The mark [7] stands for this setting: arabinose 100000 nM, raw OD600 reference: median of DMSO wells 0.201, cell-free background 0.041.
[8] abbreviates: arabinose 1000000 nM, raw OD600 reference: median of DMSO wells 0.193, cell-free background 0.041.
The mark [9] stands for this setting: arabinose 10000000 nM, raw OD600 reference: median of DMSO wells 0.146, cell-free background 0.041.
The mark [10] stands for this setting: arabinose induction (level): High, raw OD600 reference: median of DMSO wells 0.331, cell-free background 0.041.
The mark [11] stands for this setting: arabinose induction (level): Low, raw OD600 reference: median of DMSO wells 0.417, cell-free background 0.041.
[12] abbreviates: arabinose 100 nM, raw OD600 reference: median of DMSO wells 0.413, cell-free background 0.052.
Setting [13] is: arabinose 10000000 nM, raw OD600 reference: median of DMSO wells […], cell-free background 0.052.

Where a name gives a salt, the structure may show the parent alone. ± gives the standard deviation of the averaged measurements.

Take `COc1cc(N)c(Cl)cc1C(=O)NC1CCN(Cc2ccccc2)CC1` [Clebopride maleate]: the growth in experiment [1] turned out to be 0.19 ± 0.002; with E. coli TESEC Mtb Alr [2] (setting [5]), 0.263 ± 0.0076; with E. coli TESEC Mtb Alr [2] (setting [6]), 0.24 ± 0.005; in the experiment with E. coli TESEC Mtb Alr [2] (setting [7]) it was 0.171 ± 0.016; in the experiment with E. coli TESEC Mtb Alr [2] (setting [8]), 0.132 ± 0.0034; in the experiment with E. coli TESEC Mtb Alr [2] (setting [9]), 0.129 ± 0.0055. Further, the growth with E. coli TESEC Mtb Asd (setting [10]) came to 0.163 ± 0.016; in the experiment with E. coli TESEC Mtb Asd (setting [11]), 0.277 ± 0.036; in experiment [3], 0.474 ± 0.027; in the experiment with E. coli TESEC Mtb Alr [4] (setting [12]), 0.397 ± 0.0065; in the experiment on E. coli TESEC Mtb Alr [4] (setting [13]), 0.314 ± 0.016.
Consider `C[C@]12C=CC(=O)C=C1CC[C@@H]1[C@@H]2C(=O)C[C@@]2(C)[C@H]1CC[C@]2(O)C(=O)CO` [Prednisone], for which the growth in experiment [1] was 0.221 ± 0.01; in the experiment with E. coli TESEC Mtb Alr [2] (setting [5]) it was 0.298 ± 0.017; in the experiment on E. coli TESEC Mtb Alr [2] (setting [6]) it was 0.256 ± 0.0052; in the experiment with E. coli TESEC Mtb Alr [2] (setting [7]), 0.203 ± 0.012; with E. coli TESEC Mtb Alr [2] (setting [8]), 0.173 ± 0.0063; in the experiment on E. coli TESEC Mtb Alr [2] (setting [9]) it was 0.162 ± 0.0056. Besides, the growth was determined as 0.237 ± 0.029 with E. coli TESEC Mtb Asd (setting [10]); 0.414 ± 0.042 with E. coli TESEC Mtb Asd (setting [11]); 0.479 ± 0.044 in experiment [3]; 0.412 ± 0.005 with E. coli TESEC Mtb Alr [4] (setting [12]); 0.352 ± 0.019 in the experiment with E. coli TESEC Mtb Alr [4] (setting [13]).
As to `CN(C)[C@@H]1C(=O)C(C(=O)NCNCCCC[C@H](N)C(=O)O)=C(O)[C@@]2(O)C(=O)C3=C(O)c4c(O)cccc4[C@@](C)(O)[C@H]3C[C@@H]12` [Lymecycline], the growth in experiment [1] stood at 0.178 ± 0.0022; in the experiment with E. coli TESEC Mtb Alr [2] (setting [5]), 0.221 ± 0.0059; with E. coli TESEC Mtb Alr [2] (setting [6]) it was 0.18 ± 0.011; with E. coli TESEC Mtb Alr [2] (setting [7]), 0.204 ± 0.016; in the experiment on E. coli TESEC Mtb Alr [2] (setting [8]) it was 0.0804 ± 0.0073; in the experiment on E. coli TESEC Mtb Alr [2] (setting [9]), 0.101 ± 0.0033. The growth with E. coli TESEC Mtb Asd (setting [10]) amounted to 0.12 ± 0.0094; with E. coli TESEC Mtb Asd (setting [11]), 0.159 ± 0.0077; in experiment [3], 0.329 ± 0.017; in the experiment on E. coli TESEC Mtb Alr [4] (setting [12]), 0.312 ± 0.031; with E. coli TESEC Mtb Alr [4] (setting [13]), 0.0693 ± 0.0019.
As to `C[C@]12CC[C@H]3C(=CCc4cc(O)ccc43)[C@@H]1CCC2=O` [Equilin], the growth in experiment [1] came out at 0.126 ± 0.0019; with E. coli TESEC Mtb Alr [2] (setting [5]) it was 0.17 ± 0.0095; with E. coli TESEC Mtb Alr [2] (setting [6]), 0.226 ± 0.0079; with E. coli TESEC Mtb Alr [2] (setting [7]) it was 0.154 ± 0.0054; in the experiment with E. coli TESEC Mtb Alr [2] (setting [8]) it was 0.0878 ± 0.0015; in the experiment on E. coli TESEC Mtb Alr [2] (setting [9]) it was 0.125 ± 0.0018. Also, the growth with E. coli TESEC Mtb Asd (setting [10]) turned out to be 0.159 ± 0.0023; in the experiment with E. coli TESEC Mtb Asd (setting [11]), 0.258 ± 0.044; in experiment [3], 0.424 ± 0.0094; in the experiment on E. coli TESEC Mtb Alr [4] (setting [12]), 0.388 ± 0.0096; with E. coli TESEC Mtb Alr [4] (setting [13]), 0.163 ± 0.0075.
`CN(CCOc1ccc(CC2SC(=O)NC2=O)cc1)c1ccccn1` (centres undefined) [Rosiglitazone Hydrochloride]: the growth in experiment [1] was found to be 0.142 ± 0.0027; in the experiment with E. coli TESEC Mtb Alr [2] (setting [5]), 0.177 ± 0.0057; in the experiment on E. coli TESEC Mtb Alr [2] (setting [6]), 0.168 ± 0.011; in the experiment on E. coli TESEC Mtb Alr [2] (setting [7]), 0.177 ± 0.0028; with E. coli TESEC Mtb Alr [2] (setting [8]) it was 0.0847 ± 0.0029; in the experiment with E. coli TESEC Mtb Alr [2] (setting [9]), 0.112 ± 0.0041. Moreover, the growth amounted to 0.184 ± 0.026 with E. coli TESEC Mtb Asd (setting [10]); 0.19 ± 0.023 with E. coli TESEC Mtb Asd (setting [11]); 0.327 ± 0.0092 in experiment [3]; 0.266 ± 0.021 in the experiment on E. coli TESEC Mtb Alr [4] (setting [12]); 0.1 ± 0.016 with E. coli TESEC Mtb Alr [4] (setting [13]).
On to `O=C(OCC(O)CO)c1ccccc1Nc1ccnc2cc(Cl)ccc12` (centres undefined) [Glafenine hydrochloride], for which the growth in experiment [1] is 0.116 ± 0.0048; in the experiment with E. coli TESEC Mtb Alr [2] (setting [5]), 0.146 ± 0.006; in the experiment on E. coli TESEC Mtb Alr [2] (setting [6]) it was 0.164 ± 0.017; with E. coli TESEC Mtb Alr [2] (setting [7]), 0.187 ± 0.026; in the experiment on E. coli TESEC Mtb Alr [2] (setting [8]), 0.102 ± 0.0023; in the experiment on E. coli TESEC Mtb Alr [2] (setting [9]), 0.144 ± 0.0045. Besides, the growth in the experiment on E. coli TESEC Mtb Asd (setting [10]) stood at 0.253 ± 0.04; in the experiment with E. coli TESEC Mtb Asd (setting [11]) it was 0.17 ± 0.021; in experiment [3], 0.374 ± 0.0054; with E. coli TESEC Mtb Alr [4] (setting [12]) it was 0.384 ± 0.022; in the experiment on E. coli TESEC Mtb Alr [4] (setting [13]), 0.149 ± 0.02.
Turning to `CNCCC=C1c2ccccc2CCc2ccccc21` [Nortriptyline hydrochloride], the growth in experiment [1] was 0.188 ± 0.014; in the experiment with E. coli TESEC Mtb Alr [2] (setting [5]), 0.181 ± 0.0093; in the experiment with E. coli TESEC Mtb Alr [2] (setting [6]), 0.205 ± 0.011; in the experiment with E. coli TESEC Mtb Alr [2] (setting [7]), 0.155 ± 0.01; in the experiment on E. coli TESEC Mtb Alr [2] (setting [8]), 0.0683 ± 0.00076; with E. coli TESEC Mtb Alr [2] (setting [9]) it was 0.0845 ± 0.0019. The growth in the experiment on E. coli TESEC Mtb Asd (setting [10]) turned out to be 0.137 ± 0.0013; in the experiment on E. coli TESEC Mtb Asd (setting [11]) it was 0.179 ± 0.0089; in experiment [3], 0.46 ± 0.061; in the experiment with E. coli TESEC Mtb Alr [4] (setting [12]), 0.4083 ± 0.0029; in the experiment on E. coli TESEC Mtb Alr [4] (setting [13]) it was 0.264 ± 0.013.
Take `Cc1cc(C2CCCCC2)n(O)c(=O)c1` [Ciclopirox ethanolamine]: the growth is 0.04347 ± 0.00021 in experiment [1]; 0.04303 ± 5.8e-05 in the experiment on E. coli TESEC Mtb Alr [2] (setting [5]); 0.03957 ± 0.00035 in the experiment with E. coli TESEC Mtb Alr [2] (setting [6]); 0.0447 ± 0.00064 in the experiment on E. coli TESEC Mtb Alr [2] (setting [7]); 0.03987 ± 0.00012 in the experiment on E. coli TESEC Mtb Alr [2] (setting [8]); 0.0504 ± 0.00059 in the experiment with E. coli TESEC Mtb Alr [2] (setting [9]). The growth is 0.0544 ± 0.0014 in the experiment with E. coli TESEC Mtb Asd (setting [10]); 0.0525 ± 0.0041 with E. coli TESEC Mtb Asd (setting [11]); 0.0666 ± 0.0021 in experiment [3]; 0.0481 ± 0.00095 with E. coli TESEC Mtb Alr [4] (setting [12]); 0.0634 ± 0.0046 with E. coli TESEC Mtb Alr [4] (setting [13]).
Consider `CN[C@H](CC(C)C)C(=O)N[C@H]1C(=O)N[C@@H](CC(N)=O)C(=O)N[C@H]2C(=O)N[C@H]3C(=O)N[C@H](C(=O)N[C@H](C(=O)O)c4cc(O)cc(O)c4-c4cc3ccc4O)[C@H](O)c3ccc(c(Cl)c3)Oc3cc2cc(c3O[C@@H]2O[C@H](CO)[C@@H](O)[C@H](O)[C@H]2O[C@H]2C[C@](C)(N)[C@H](O)[C@H](C)O2)Oc2ccc(cc2Cl)[C@H]1O` [Vancomycin hydrochloride], for which the growth in experiment [1] is 0.0502 ± 0.0016; in the experiment on E. coli TESEC Mtb Alr [2] (setting [5]) it was 0.084 ± 0.073; in the experiment with E. coli TESEC Mtb Alr [2] (setting [6]), 0.03873 ± 0.00032; in the experiment with E. coli TESEC Mtb Alr [2] (setting [7]), 0.0413 ± 0.0026; with E. coli TESEC Mtb Alr [2] (setting [8]), 0.0388 ± 0.00044; in the experiment on E. coli TESEC Mtb Alr [2] (setting [9]) it was 0.0471 ± 0.0044. Further, the growth with E. coli TESEC Mtb Asd (setting [10]) came to 0.0662 ± 0.0062; with E. coli TESEC Mtb Asd (setting [11]) it was 0.0563 ± 0.011; in experiment [3], 0.0581 ± 0.0048; with E. coli TESEC Mtb Alr [4] (setting [12]) it was 0.217 ± 0.15; in the experiment with E. coli TESEC Mtb Alr [4] (setting [13]), 0.0507 ± 0.00062.
